Assay outcomes (PubChem BioAssay)
Mtb hypoxia inh – PubChem AID 1159583. hit rate 0.1% among 300,000. M. tuberculosis hypoxia-regulated fluorescent reporter, fluorescence. fluorescence inhibition, % (concentration not given with the values); in the data active = fluorescence inhibition mostly above about 23%, no sharp cut-off; inactive = mostly below about 17%
Mtb FBA inh – Mtb FBA enzyme inhibitors, primary screen, biochemical, fluorescence, strain H37Rv; Fructose-bisphosphate aldolase (Mycobacterium tuberculosis (strain ATCC 25618 / H37Rv)), …; purified M. tuberculosis FBA, fluorescence read-out; inhibition, % at 1 µM; hit rate 2.3% among 360,000; AID 588726, 2011;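 note: 0% = vehicle and 100% = reference inhibitor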
Target sequence (P9WQA3 whole entry, looked up): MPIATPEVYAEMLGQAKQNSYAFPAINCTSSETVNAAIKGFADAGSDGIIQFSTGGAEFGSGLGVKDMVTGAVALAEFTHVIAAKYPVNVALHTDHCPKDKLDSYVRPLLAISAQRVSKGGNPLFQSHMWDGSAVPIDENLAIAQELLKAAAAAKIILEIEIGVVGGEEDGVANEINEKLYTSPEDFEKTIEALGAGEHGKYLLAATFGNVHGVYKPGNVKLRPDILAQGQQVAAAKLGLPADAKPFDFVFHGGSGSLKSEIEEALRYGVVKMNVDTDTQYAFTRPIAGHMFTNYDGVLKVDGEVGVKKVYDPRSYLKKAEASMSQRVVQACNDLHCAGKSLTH
GDH-TPI counter-1 – GDH-TPI coupling enzyme inhibitors, primary screen, artefact control for M. tuberculosis FBA inhibitor project, biochemical, absorbance, full deck; hit rate 1.2% among 360,000; GDH-TPI coupled enzyme counterscreen, NADH absorbance; inhibition, % at 4.8 µM; in the data active = inhibition above about 30%;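 note: 0% = DMSO wells and 100% = wells lacking the enzyme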
FadD28 binding – inhibitors of FadD28 bisubstrate probe binding, primary screen, biochemical, fluorescence polarization, single point. Mycobacterium tuberculosis FadD28 fatty-acid-AMP ligase. inhibition, % at 12.5 µM. hit rate 0.22% among 360,000. AID 588549, 2011; in the data active = inhibition above about 8.5%, passing the limit was not always enough
Mtb BioA inh – M. tuberculosis BioA enzyme inhibitors, primary screen, biochemical, plate reader, single point, HTS; purified M. tuberculosis BioA enzyme; inhibition, % at 9.99 µM; hit rate 0.096% among 360,000; AID 602481, 2012; in the data active = inhibition above about 40%
Mtb FBA confirm – M. tuberculosis aldolase blockers, biochemical, fluorescence, strain H37Rv, confirmation; shares compounds with Mtb FBA inh; purified M. tuberculosis FBA, fluorescence read-out; inhibition, % at 1 µM; hit rate 78% among 5,600; AID 651616, 2012;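 note: 0% = vehicle wells and 100% = reference inhibitor wells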
GDH-TPI counter-2 – GDH-TPI coupling enzyme inhibitors, artefact control for M. tuberculosis FBA inhibitor project, biochemical, fluorescence, high throughput. shares compounds with Mtb FBA inh. GDH-TPI coupled enzyme counterscreen. inhibition, % at 1 µM. hit rate 81% among 5,600; in the data active = inhibition above about 10%
GDH-TPI dose – GDH-TPI coupling enzyme inhibitors, dose response, artefact control for M. tuberculosis FBA inhibitor project, biochemical, fluorescence, IC50 | AID 652145, 2013 | hit rate 79% among 170 | GDH-TPI coupled enzyme assay, artifact counterscreen | shares compounds with Mtb FBA inh | IC50, µM; call rule not given here
Active calls of the source: *; x = not tested or not shown; + = active, no number. Shown are actives, neighbours in structure and some others; about 2.9% of the full set was active somewhere. Cut-off read from the data, not from the text of the source, unless noted: active = inhibition above about 27%; inactive = the rest.

SMILES | Mtb hypoxia inh | Mtb FBA inh | GDH-TPI counter-1 | FadD28 binding | Mtb BioA inh | Mtb FBA confirm | GDH-TPI counter-2 | others
COc1ccc(CN(C)C[C@@H]2Oc3ccc(NC(=O)CCC(F)(F)F)cc3C(=O)N([C@H](C)CO)C[C@H]2C)cc1 | x | x | x | x | 1.0 | x | x
Clc1ccc(-c2nc3ccccc3[nH]2)cn1 | 17.4 | 72.2* | 2.6 | -4.8 | x | 97.4* | 83.7*
CCNC(=O)Nc1ccc2c(c1)C(=O)N(C)[C@@H]1CC[C@@H](CC(=O)Nc3ccccc3)O[C@H]1CO2 | x | x | x | x | -0.1 | x | x
N#Cc1ccc(-c2nc3ccc(Cl)cn3c2Cc2cccc(F)c2)cc1 | x | 42.6* | x | -2.4 | 1.8 | + | 191.2*
COc1ccc(CCNC(=O)COc2ccc(S(=O)(=O)N3CCOCC3)cc2C)cc1 | 6.7 | 104.5* | 0.0 | -1.2 | -2.1 | 126.5* | 103.9*
COC(=O)C[C@@H]1CC[C@@H]2[C@@H](COc3ccc(NC(=O)c4cc(F)cc(F)c4)cc3C(=O)N2C)O1 | x | x | x | x | 7.9 | x | x
CN(C[C@H]1[C@H](c2ccccc2)[C@@H](CO)N1Cc1ccccn1)S(C)(=O)=O | x | x | x | x | -3.0 | x | x
N#Cc1c2c(c(NCCOCCO)n3c1nc1ccccc13)CCCC2 | 7.3 | 15.5 | 9.8 | 1.7 | -0.9 | x | x
COc1ccc2nc(C=NNC(=O)CCNC(=O)OC(C)(C)C)ccc2c1 | 19.0 | x | x | x | x | x | x
CCOC(=O)CNc1c(-c2ccc(O)cc2)nc2ccccn12 | 16.0 | 40.5* | 13.7 | -0.4 | 1.6 | 2.6 | -0.9
CC(=O)N1[C@H](CO)[C@H](c2ccccc2)[C@H]1CN(CC1CCC1)C(=O)CN(C)C | x | x | x | x | 3.5 | x | x
O=CNc1ccc2c3c(cccc13)-c1ccccc1-2 | -1.0 | 78.8* | 6.8 | 0.3 | -1.4 | 69.5* | 51.5*
c1ccc(-c2cn3c(n2)-c2ccccc2C3)cc1 | 7.7 | 47.7* | -1.4 | -3.4 | -0.5 | 131.7* | 105.9*
Cn1cc(C(=O)N2CCC3(CC2)OCCO3)c2c3ccccc3n(C)c2c1=O | -2.8 | 39.8* | 15.7 | -0.3 | x | 79.2* | 58.7*
COc1ccc(-c2ccc(C=NNC(=O)Cc3nnc(N)s3)o2)cc1Cl | 10.5 | x | x | x | x | x | x
CCN1CC=C2C(C#N)=C(N)C(C#N)(C#N)C(CCc3ccccc3)C2C1 (stereo not drawn) | 6.8 | 36.1* | 7.7 | -0.8 | -11.2 | 74.2* | 64.5*
CC(C)(C)c1ccc(C(=O)NC(=S)Nc2nc3c(s2)CCCC3)cc1 | 10.3 | 6.3 | 7.5 | -1.6 | 0.4 | x | x
Cc1noc(C)c1NC(=O)Nc1cccc2c1OC(CN(C)C(=O)NC(C)C)C(C)CN(C(C)CO)C2=O (stereo not drawn) | 11.0 | x | x | x | x | x | x
CC=NNC(=O)CCNC(=O)c1ccccc1 | 5.3 | x | x | x | x | x | x
COc1ccc2c(c1)c1c(c(=O)n(-c3ccc(C)cc3)c(=O)n1CC(=O)NCC1CCCO1)n2C (stereo not drawn) | x | 28.8* | -14.6 | -3.8 | -0.1 | 38.2* | 26.6*
Cc1c(C)c2cc(Cl)c(OCC(=O)NCCCN3CCCC3=O)cc2oc1=O | x | 44.7* | 33.6* | -1.1 | 5.3 | 12.5 | 3.9 | GDH-TPI dose=7.07*
Cc1ccc(-c2cc3nc(-c4ccccc4)cc(N4CCC5(CC4)OCCO5)n3n2)cc1 | x | 33.1* | 16.0 | 0.6 | -2.0 | + | +
Cc1cccc(NC(=O)COC(=O)c2ccc(C)c(S(=O)(=O)N3CCCCC3)c2)c1 | -0.1 | 0.1 | 3.2 | -0.2 | -2.9 | x | x
Cc1ccc(N/C=C(/C#N)c2ccsc2)cc1 | x | -2.1 | 21.6 | -1.7 | -0.5 | x | x
COC(=O)c1cn(-c2ccccc2)nc1-c1ccccc1 | x | 35.7* | -7.5 | 1.8 | 2.7 | 73.4* | 55.5*
SMILES | Mtb hypoxia inh | Mtb FBA inh | GDH-TPI counter-1 | FadD28 binding | Mtb BioA inh | Mtb FBA confirm | GDH-TPI counter-2 | others
C1=C(c2ccc(-c3ccccc3)cc2)Nc2ncnn2C1c1ccco1 (stereo not drawn) | x | 13.1 | 9.2 | -1.9 | -14.2 | x | x
S=C(N/N=C/c1ccccc1Cl)Nc1ccccc1 | x | 0.9 | 29.1 | -0.9 | -0.2 | x | x
CC(=O)Nc1c(-c2ccc3ccccc3c2)nc2ccccn12 | 6.4 | 59.1* | 13.0 | -1.9 | 0.3 | 41.3* | 29.6*
Cn1c(-c2cc3ccc(OC(=O)C(C)(C)C)cc3oc2=O)nc2ccccc21 | 0.5 | 59.2* | 33.0* | -2.7 | -1.8 | 2.9 | -3.5
CC(C)NC(=O)N(C)C[C@H]1OCCCC[C@@H](C)Oc2ccc(NC(=O)Nc3ccccc3)cc2C(=O)N([C@H](C)CO)C[C@@H]1C | x | x | x | x | 0.1 | x | x
Cc1cc(C)n(N=Cc2ccc(C(C)C)cc2)c(=O)c1C#N | -1.7 | x | x | x | x | x | x
CC(C)C(=O)Nc1cccc(-c2nc3ccccc3o2)c1 | -10.9 | 8.1 | 13.7 | 0.6 | -1.3 | x | x
Cc1cc(C(=O)OCC(=O)N2CC(C)OC(C)C2)c2ccccc2n1 (stereo not drawn) | 0.6 | 1.0 | 4.2 | 0.3 | 0.4 | x | x
Cc1ccc(C=NNC(=O)/C(=C\Nc2nccc(C)n2)NC(=O)c2ccccc2)cc1 | -2.3 | x | x | x | x | x | x
CNC(=S)N(CCO)Cc1cc2cc3c(cc2[nH]c1=O)OCO3 | -7.9 | 33.0* | 20.9 | -0.1 | -1.3 | x | x
Cn1c(=O)c2cc(NC(=S)NC3CC3)ccc2n1Cc1cccc(C(F)(F)F)c1 | x | 29.8* | 8.0 | -0.2 | 4.4 | 121.0* | 80.0*
COc1ccccc1C1C2=C(CCCC2=O)N(CC(=O)O)C2=C1C(=O)CCC2 | x | 40.4* | 4.6 | -1.1 | -2.2 | -2.3 | -2.4
C=CCc1c(C)nc2cc(-c3ccc(C)cc3)[nH]n2c1=O | -1.0 | 26.9* | -1.5 | 2.4 | -1.0 | + | +
O=C(NCc1ccco1)c1ccc2c(c1)N(Cc1ccccc1)CCS2 | 12.4 | 51.4* | 20.8 | -0.4 | x | 114.6* | 82.3*
COc1ccc(C=NNC(=O)Nc2cccc3nsnc23)cc1OC | 18.5 | x | x | x | x | x | x
O=C(c1ccc2c(c1)OCO2)N1C[C@@H]2[C@H](c3ccccc31)[C@@H](CO)N2Cc1ccccc1Cl | x | x | x | x | 4.5 | x | x
Cc1nn(CCO)c2nc(-c3cccs3)cc(C(F)(F)F)c12 | 2.7 | 100.3* | 23.7 | -1.3 | x | 179.5* | 168.4*
CN(C)CC(=O)N[C@@H]1CC[C@H](CCNS(=O)(=O)c2ccccc2)O[C@H]1CO | x | x | x | x | -4.1 | x | x
